# Experimental data reported in PubChem BioAssay AID602399 (Sanford-Burnham Center for Chemical Genomics, 2012).
# About 2,800 (0.78%) of roughly 360,000 compounds were called active. Cut-off read from the data, not from the text of the source: active = inhibition above about 26%; inactive = the rest. Shown is part of a subset that was picked to be rich in actives.
# System: Nicotinate-nucleotide adenylyltransferase NadD (Staphylococcus aureus N315)
# Experiment: inhibitors of S. aureus NadD, primary screen, biochemical, colorimetric, uHTS (AID 602399)
# Conditions: purified NadD enzyme, colorimetric absorbance read-out; at 20 µM; active compounds read high
row,Compound,inhibition
1,O=C(CNC(=O)c1cccs1)N/N=C/c1cccc(Br)c1,-5.24% (inactive)
2,COc1cc(Cl)c(C)cc1NC(=O)[C@@H]1CCCN1C(=O)c1cccs1,-0.625% (inactive)
3,CNC(=O)C1CCN(S(=O)(=O)c2c(C)noc2/C=C/c2cccc(C)c2)CC1,-4.39% (inactive)
4,COc1ccc(NC(=O)C2CCC(CNc3c(N4CCCCC4)c(=O)c3=O)CC2)c(OC)c1 (stereo unspecified),1.77% (inactive)
5,CCc1nc2oc3ccccc3c(=O)c2c(=O)n1Cc1ccc(OC)cc1,2.99% (inactive)
6,Cc1ccn2c(-c3csc(Nc4ccc(C(=O)O)cc4)n3)c(C)nc2c1,-7.16% (inactive)
7,Cc1cccc(-c2c(NC(=O)c3ccco3)oc3ccc(Cl)cc3c2=O)c1,-6.28% (inactive)
8,C/C(=N\NC(=O)CNc1cccc2ccccc12)c1ccc(Br)s1,64.5% (active)
9,CCn1cc(C(=O)NCC2CCCO2)c(=O)c2cc(S(=O)(=O)N3CCCCC3)ccc21 (stereo unspecified),8.79% (inactive)
10,O=C1N(Cc2ccc3c(c2)OCO3)c2ccccc2C1(O)c1c[nH]c2ccccc12 (stereo unspecified),34.1% (active)
11,COc1ccc(Br)cc1/C=N/Nc1ccc(S(=O)(=O)Nc2ccccc2C(=O)O)cc1[N+](=O)[O-],37.4% (active)
12,CC1C(=O)N(Cc2cn(Cc3ccco3)nn2)CCS(=O)(=O)N1Cc1ccc(-c2cccc(CO)c2)cc1 (stereo unspecified),-3.23% (inactive)
13,COc1ccc(S(=O)(=O)N/N=C\c2ccc(OC)c(COc3ccc(C)cc3[N+](=O)[O-])c2)cc1,18.5% (inactive)
14,CC1CCN(C(=O)Cn2cc(C(=O)c3ccco3)c3ccccc32)CC1,3.46% (inactive)
15,Cc1nc(N2CCOCC2)c2c(C)c(C(=O)Nc3ccc(C(F)(F)F)cc3)sc2n1,-4.82% (inactive)
16,COc1ccc2sc(-c3ccc(S(C)(=O)=O)cc3)c(C#Cc3cncn3C)c2c1,0.758% (inactive)
17,Cc1cccc(C2C3=C(CCCC3=O)N=C3c4ccccc4C(=O)C32)c1 (stereo unspecified),3.15% (inactive)
18,C/C(N)=C(/C#N)C(=O)COC(=O)C1CCN(C(=O)c2ccc(Cl)cc2)CC1,-7.06% (inactive)
19,CSc1nsc(SC)c1NC(=O)OC1CCCCC1,-1.66% (inactive)

row,Compound,inhibition
1,CCNc1nc(SCCOc2ccccc2)nc(N(C)C)n1,-6.51% (inactive)
2,COc1ccc(C(=O)/C=C/c2ccc(-c3ccccc3)cc2)cc1CSCC(=O)O,42.8% (active)
3,O=C(Nc1cccc(-c2nc3ccccc3[nH]2)c1)c1ccc(C(=O)Nc2cccc(-c3nc4ccccc4[nH]3)c2)cc1,33.1% (active)
4,O=C1NC(O)CCN1C1CC(O)C(CO)O1 (stereo unspecified),-1.72% (inactive)
5,COc1cc(NS(=O)(=O)c2ccc(NC(=S)NC(=O)c3ccc(Br)cc3)cc2)ncn1,16.5% (inactive)
6,O=C(Nc1ccccc1)c1cc2ccccc2[nH]1,1.14% (inactive)
7,CC(c1ccccn1)N(C)C(=O)c1ccc2nc(Cc3cccc(Cl)c3)oc2c1 (stereo unspecified),-8.59% (inactive)
8,CCOC(OCC)c1ccc(/C=C\c2nccc(N)n2)cc1,-3.79% (inactive)
9,Cc1ccc2nsnc2c1S(=O)(=O)N1CCCC1C(=O)O (stereo unspecified),-6.81% (inactive)
10,Cc1ccc(-n2c(=O)cc(N3CCN(Cc4ccccc4)CC3)[nH]c2=O)cc1,4.3% (inactive)
11,COC(=O)c1ccc(/C=N/N2C(C)CCCC2C)cc1 (stereo unspecified),-8.27% (inactive)
12,C[C@H](CO)N1C[C@H](C)[C@H](CN(C)C(=O)Nc2ccc(C(F)(F)F)cc2)Oc2c(NC(=O)c3ccncc3)cccc2C1=O,34% (active)
13,Cc1ccc(C)c(OCCC(=O)OCC(=O)c2ccc3c(c2)NC(=O)CO3)c1,-5.39% (inactive)
14,Cc1cc2nc(-c3ccc(Cl)cc3)c(Cc3cccc(F)c3)n2c(C)c1Br,28.5% (inactive)
15,CN(C)c1ccnc(Oc2ccc(F)cc2)c1C#N,0.732% (inactive)
16,CCOc1cc(/C=C/C(=O)OCC(=O)NCCN2C(=O)CSC2=O)ccc1OCC(C)C,0.893% (inactive)
17,COc1ccc(OC)c(C(=O)c2coc3ccc(O)c(CN4CCOCC4)c23)c1,36.3% (active)
18,COc1cc(-c2noc(C3CCCN(S(=O)(=O)c4cccc(Cl)c4)C3)n2)cc(OC)c1OC (stereo unspecified),-12.5% (inactive)
19,COc1ccc(C(=O)NNc2cc(C)nc(NNC(=O)c3ccc(OC)cc3)n2)cc1,3.2% (inactive)

row,Compound,inhibition
1,c1ccc2c(c1)OCCOCCOCCO2,1.98% (inactive)
2,Cc1cccc(C)c1-n1nnnc1C1(C)CCC(=O)N1CCOc1ccccc1 (stereo unspecified),-5.82% (inactive)
3,CCOC(=O)c1cccc(NC(=O)CCc2nnc3ccc(N4CCOCC4)nn23)c1,-5.9% (inactive)
4,O=[N+]([O-])c1cc(Cl)cc(/C=N/NC(=S)Nc2cc(S(=O)(=O)N3CCOCC3)ccc2Cl)c1O,47.9% (active)
5,CCCCc1ccc(NC(=S)N2CCCC(CO)C2)cc1 (stereo unspecified),-0.962% (inactive)
6,CC1Cc2[nH][nH]c(=O)c2C(C2CC2)O1 (stereo unspecified),-3.07% (inactive)
7,Cc1ccc(S(=O)(=O)N2CCN(C(=O)COC(=O)/C=C/c3cccc(Cl)c3)CC2)c(C)c1,-1.3% (inactive)
8,C[C@H]([C@@H](O)[C@@H](O)[C@@H](C)C(C)(C)C)[C@H]1CC[C@H]2C3CC[C@H]4C[C@H](OS(=O)(=O)O)[C@@H](OS(=O)(=O)O)C[C@]4(C)[C@H]3CC[C@]12C (stereo partly specified),11.9% (inactive)
9,CCn1c(=N)c(S(=O)(=O)c2ccc(F)cc2)cc2c(=O)n3ccccc3nc21,7.46% (inactive)
10,Cc1cc(-c2n[nH]c(=S)n2/N=C/C(Br)=C/c2ccccc2)n[nH]1,17.3% (inactive)
11,Cc1ccc(-n2c(SCC(=O)N/N=C/C=C/c3ccccc3[N+](=O)[O-])nc3ccccc3c2=O)cc1,35.1% (active)
12,COC(=O)c1ccc(CSc2nnc(NC(C)C)s2)cc1,-1.36% (inactive)
13,Nc1ccc(Cl)c(S(=O)(=O)Nc2ccccc2Cl)c1,6.19% (inactive)
14,COc1cccc(-n2c(=S)sc3c(=O)n(-c4ccccc4C)c(SCC(=O)O)nc32)c1,-0.498% (inactive)
15,O=C(COC(=O)c1ccc(Cl)nc1)NCc1ccc2c(c1)OCO2,0.8% (inactive)
16,Cc1ccc(/C=C/C(=O)O)cc1S(=O)(=O)N1CCC(Cc2ccccc2)CC1,-2.42% (inactive)
17,O=C(O)CCN(Cc1ccccc1)S(=O)(=O)c1c(Cl)cccc1Cl,-4.97% (inactive)
18,CCn1cc(C(=O)NCCCN2CCCCCC2)c(=O)c2cc(S(=O)(=O)N3CCc4ccccc4C3)ccc21,25.6% (active)
